According to PubChem BioAssay (EPA / NIEHS):
“And” between values parts separate entries of the source, which are not always exact repeats. Equal entries are not always repeated. Results filed as inconclusive are left out. The source holds several records for some structures; these can differ, active in one and inactive in another. The source made the active and inactive calls. Rule for the calls, unless noted: active = hit-call score of the fitted dose curve at least 0.9, where 1 is the maximum; inactive = score below 0.9.

Tests used:
[1] = APR_HepG2_CellCycleArrest_1hr: Apredica 1-hour HepG2 Assay for Cell Cycle Arrest (AID 2282666); conditions: high-content imaging, actives raise or lower the signal
In short: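 HepG2 cells exposed for 1 h to 0.39–200 uM compound (0.5% DMSO). Fixed, Hoechst-stained nuclei imaged by ArrayScan; DNA content quantified by Cell Cycle analysis; bidirectional fit against DMSO.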

[2] = ACEA_ER_80hr: ACEA Biosciences xCELLigence Real-Time Cell Analysis on Estrogen Receptor Agonism for Proliferation (AID 2282667; active = hit-call score of the fitted dose curve at least 0.9, where 1 is the maximum); conditions: T47D proliferation, impedance (xCELLigence), 80 h
In short: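 Estrogen-driven proliferation is captured as electrode impedance in T47D cells 80 h after compound addition. Test articles ran at 8 concentrations, 1:4 dilutions from 100 uM final, in two replicate plates.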

[3] = APR_HepG2_MicrotubuleCSK_1hr: Apredica 1-hour HepG2 Assay for Microtubule CSK Stabilty (AID 2282669); conditions: HepG2 microtubule cytoskeleton imaging, actives raise or lower the signal
In short: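 HepG2 cells exposed 1 h to 0.39–200 uM compound (0.5% DMSO, duplicates), then formaldehyde-fixed, permeabilized and immunostained for alpha-tubulin with Hoechst nuclei. Imaged by ArrayScan high-content analysis; bidirectional fit versus DMSO.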

[4] = APR_HepG2_NuclearSize_1hr: Apredica 1-hour HepG2 Assay for Nuclear Size (AID 2282670); conditions: high-content imaging, actives raise or lower the signal
In short: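 HepG2 cells dosed 1 hr with 0.39–200 uM compound (0.5% DMSO), formaldehyde-fixed, Hoechst 33342-stained and imaged at 20x; nuclear diameter from nuclear stain, fitted bidirectionally against DMSO.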

[5] = APR_HepG2_p53Act_1hr: Apredica 1-hour HepG2 Assay for p53 Activation (AID 2282671); conditions: high-content imaging, actives raise or lower the signal
In short: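 HepG2 cells treated 1 h with compound at 0.39–200 uM (10 concentrations, duplicate) in 0.5% DMSO. Formaldehyde-fixed, permeabilised cells immunostained for p53 with Hoechst 33342; high-content imaging, bidirectional fit versus DMSO.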

[6] = APR_HepG2_MitoticArrest_1hr: Apredica 1-hour HepG2 Assay for Mitotic Arrest (AID 2282672); conditions: high-content imaging, actives raise or lower the signal
In short: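 HepG2 cells exposed 1 hr to compounds at 0.39–200 uM (0.5% v/v DMSO final), then fixed in 3.7% formaldehyde and immunostained for phospho-histone H3 with Hoechst 33342. Mitotic arrest scored by automated fluorescence imaging, fitted bidirectionally versus DMSO.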

[7] = APR_HepG2_P-H2AX_1hr: Apredica 1-hour HepG2 Assay for H2AX Phosphorylation (AID 2282673); conditions: high-content imaging, actives raise or lower the signal
In short: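 HepG2 dosed 1 hr at 0.39-200 uM (0.5% DMSO final), duplicate. Fixed in 3.7% formaldehyde, Triton permeabilized, immunostained for phospho-histone H2A.x (1:200) with Hoechst 33342; ArrayScan 20x imaging, bidirectional fit vs DMSO.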

[8] = APR_HepG2_MitoMembPot_1hr: Apredica 1-hour HepG2 Assay for Mitochondrial Membrane Potential (AID 2282675); conditions: imaging, actives raise or lower the signal
In short: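 HepG2 cells dosed 1 hour with 0.39–200 uM compound in duplicate, 0.5% DMSO final. MitoTracker Red CMXRos (250 nM, 30 min) loaded before formaldehyde fixation; fluorescence quantified by high-content imaging, bidirectional fitting versus DMSO.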

[9] = APR_HepG2_CellCycleArrest_24hr: Apredica 24-hour HepG2 Assay for Cell Cycle Arrest (AID 2282905); conditions: imaging, actives raise or lower the signal;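 note: cell cycle arrest scored as ratio of 2N to 4N nuclear DNA content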
In short: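 Cell cycle arrest is scored from nuclear DNA content measured by high-content imaging of Hoechst 33342-stained HepG2 cells following 24-hour treatment at ten concentrations up to 200 uM, with DMSO as baseline.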

[10] = APR_HepG2_StressKinase_1hr: Apredica 1-hour HepG2 Assay for Stress Kinase (AID 2282906); conditions: HepG2 stress kinase (phospho-c-Jun) imaging, actives raise or lower the signal
In short: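 HepG2 cells dosed 0.39-200 uM (0.5% DMSO) for 1 h, then formaldehyde-fixed. Stress kinase read by phospho-c-Jun immunofluorescence using high-content imaging; bidirectional fit vs DMSO.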

[11] = APR_HepG2_NuclearSize_24hr: Apredica 24-hour HepG2 Assay for Nuclear Size (AID 2282907); conditions: high-content imaging, actives raise or lower the signal
In short: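 Compounds in DMSO (final 0.5%) were added to human HepG2 hepatoma cells at ten concentrations up to 200 uM for 24 hr. Fixed nuclei were stained with Hoechst 33342, and nuclear diameter was quantified from automated images.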

[12] = APR_HepG2_MicrotubuleCSK_24hr: Apredica 24-hour HepG2 Assay for Microtubule CSK Stabilty (AID 2282909); conditions: HepG2 microtubule cytoskeleton imaging, actives raise or lower the signal
In short: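 Steps: dose HepG2 for 24 h (0.39–200 uM, 0.5% DMSO); fix 30 min in 3.7% formaldehyde at room temperature; permeabilize; stain alpha-tubulin 60 min; image microtubule cytoskeleton at 20x. Signal change fitted in both directions relative to DMSO.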

[13] = APR_HepG2_MitoticArrest_24hr: Apredica 24-hour HepG2 Assay for Mitotic Arrest (AID 2282910); conditions: high-content imaging, actives raise or lower the signal
In short: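 HepG2 cells, 24 h exposure at 0.39-200 uM (10 concentrations, duplicate, 0.5% DMSO). Fixed, stained for phospho-histone H3 with Hoechst; imaged by high-content microscopy, bidirectional fit versus DMSO.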

[14] = APR_HepG2_MitoMembPot_24hr: Apredica 24-hour HepG2 Assay for Mitochondrial Membrane Potential (AID 2282911); conditions: imaging, actives raise or lower the signal
In short: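 Mitochondrial dye uptake (MitoTracker Red CMXRos, 250 nM, 30 min pre-fixation) in HepG2 after 24 hr compound exposure, 0.39–200 uM; ArrayScan images at 20x, activity fitted in both directions relative to DMSO.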

[15] = APR_HepG2_MitoMass_24hr: Apredica 24-hour HepG2 Assay for Mitochondrial Mass (AID 2282912); conditions: high-content imaging, actives raise or lower the signal
In short: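 The liver line HepG2 was dosed in duplicate across a 0.39–200 uM series, with final DMSO held at 0.5% v/v, and harvested at 24 hr. High-content imaging measured mitochondrial dye staining.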

[16] = APR_HepG2_p53Act_24hr: Apredica 24-hour HepG2 Assay for p53 Activation (AID 2282913); conditions: high-content imaging, actives raise or lower the signal;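 note: p53 protein immunofluorescence averaged per cell in HepG2 with Hoechst nuclei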
In short: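 Following 24 hr dosing of HepG2 at 0.39–200 uM, the cells undergo formaldehyde fixation, Triton permeabilization and multiplexed antibody labeling that includes p53 (Cy5). Signal from the imaging is referenced to DMSO solvent controls.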

[17] = APR_HepG2_CellCycleArrest_72hr: Apredica 72-hour HepG2 Assay for Cell Cycle Arrest (AID 2282914); conditions: high-content imaging, actives raise or lower the signal
In short: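 Using multiplexed high-content imaging, HepG2 nuclei stained with Hoechst 33342 (2 ug/mL) were analysed for DNA content after fixation and permeabilization. Treatment lasted 72 hr across 0.39–200 uM in duplicate with final DMSO 0.5% v/v; DMSO served as negative control.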

[18] = APR_HepG2_CellLoss_1hr: Apredica 1-hour HepG2 Assay for Cell Loss (AID 2282668); conditions: high-content imaging;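 note: curves fitted both ways against DMSO so gain or loss of cells counts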
In short: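 HepG2 cells were treated for 1 h with compound at 0.39–200 uM, in duplicate, in 0.5% DMSO. After formaldehyde fixation, Hoechst 33342-stained nuclei were imaged on an ArrayScan to count cells. Data were fitted bidirectionally versus DMSO.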

[19] = APR_HepG2_CellLoss_24hr: Apredica 24-hour HepG2 Assay for Cell Loss (AID 2282908); conditions: high-content imaging;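 for AC50: fit in both directions so a hit may be cell loss or gain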
In short: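 Cell number is quantified by fluorescence imaging of Hoechst 33342-stained nuclei following dosing at 0.39–200 uM in 0.5% DMSO. Curves are fitted in both directions from the DMSO baseline.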

[20] = APR_HepG2_MitoMass_1hr: Apredica 1-hour HepG2 Assay for Mitochondrial Mass (AID 2282674); conditions: high-content imaging, actives raise or lower the signal
In short: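 HepG2 cells dosed 1 hr with 0.39-200 uM compound (0.5% DMSO), duplicate wells. Mitochondria stained with 250 nM MitoTracker Red CMXRos for 30 min before formaldehyde fixation, imaged at 20x by ArrayScan; bidirectional fit versus DMSO.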

Measured: AC50

COC(=O)c1ccccc1C(=O)OC
not listed: [18] | [19] | [20]
inactive: all other assays above

CCNc1nc(Cl)nc(NC(C)C)n1
not listed: [3] | [4] | [19] | [20]
inactive: all other assays above

COc1nc(NC(C)C)nc(NC(C)C)n1
not listed: [3] | [18] | [20]
inactive: all other assays above

N#Cc1nn(-c2c(Cl)cc(C(F)(F)F)cc2Cl)c(N)c1S(=O)C(F)(F)F (stereo unspecified)
active: [8] 54.4 µM | [9] 50.9 µM | [19] 96.2 µM | [12] 87.2 µM | [13] 100 µM | [17] 19.9 µM
not listed: [4] | [20]
inactive: all other assays above

O=C(O)c1nc(Cl)ccc1Cl
not listed: [3] | [19] | [20]
inactive: all other assays above

C=CCC1=C(C)[C@@H](OC(=O)[C@@H]2[C@@H](C=C(C)C)C2(C)C)CC1=O
active: [8] 109 µM | [12] 55.9 µM
not listed: [3] | [4] | [19] | [20]
inactive: all other assays above

CCCCNC(=O)n1c(NC(=O)OC)nc2ccccc21
active: [9] 22.7 µM | [19] 12.4 µM | [17] 17 µM
not listed: [3]
inactive: all other assays above

Cc1cc(Cl)ccc1OCC(=O)O
not listed: [3] | [4] | [19] | [20]
inactive: all other assays above

CCCC1COC(Cn2cncn2)(c2ccc(Cl)cc2Cl)O1 (stereo unspecified)
active: [14] 12.8 µM | [17] 100 µM
not listed: [4] | [19] | [20]
inactive: all other assays above

CO/C=C(/C(=O)OC)c1ccccc1Oc1cc(Oc2ccccc2C#N)ncn1
active: [2] 11.1 µM [middle of 5 runs] | [9] 39.3 µM and 692 nM | [14] 21.2 µM | [16] 110 µM | [17] 21 µM and 3.09 µM and 5.96 µM
inactive: [1] | [2] | [4] | [5] | [6] | [7] | [8] | [9] | [10] | [11] | [12] | [13] | [14] | [15] | [16] | [17]

CC(C)(C)c1ccc(CSc2cnn(C(C)(C)C)c(=O)c2Cl)cc1
active: [2] 4.06 nM | [9] 16.1 µM | [17] 16.1 µM
not listed: [4] | [18] | [19] | [20]
inactive: all other assays above

CON(C)C(=O)Nc1ccc(Cl)c(Cl)c1
active: [9] 31.2 µM | [14] 28.9 µM
not listed: [4] | [18] | [19] | [20]
inactive: all other assays above
